Values joined by “and” are separate entries in the source; they are usually repeats but may differ in a detail not shown here. Equal entries are not always repeated. The whole screen tested about 5,500 compounds, of which about 2,000 (36%) were called active. Not shown: some 18% with an inconclusive outcome. Rule as the data show it: active = normalized growth mostly below about 0.91 (no sharp cut-off); inconclusive = no clear call, values can overlap the other calls; inactive = mostly above about 0.92. The list shows a part of the results.
Assay: chemical genetic growth profiling, strain panel (AID 1159580);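 also: tested at 20 µM; growth read once vehicle control cultures reached saturation at 30 °C; 1 = growth at the plate median or of vehicle wells; lower values mean less growth of the strain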
Conditions: S. cerevisiae deletion strains, growth OD

Measured: normalized growth

CC(C)/C(O)=C1/C(=O)O[C@@H](c2ccoc2)[C@]2(C)C(O)[C@@H](O)[C@@]34OC5(C)OC67CC(C)(C(O)[C@]6(O)[C@@H](O)[C@]3(O5)C12)[C@H](CC(=O)O)[C@]74C (stereo partly drawn)
inactive: locus YAL021C, strain ccr4, stronger effect = lower value 0.945 | locus YAL026C, strain drs2, stronger effect = lower value 1.01 | locus YAL030W, strain snc1, stronger effect = lower value 0.979 | locus YBL061C, strain skt5, stronger effect = lower value 1.01 | locus YBR009C, strain hhf1, stronger effect = lower value 0.993 | locus YBR021W, strain FUR4, stronger effect = lower value 0.991 | locus YBR023C, strain chs3, stronger effect = lower value 0.992 | locus YBR171W, strain sec66, stronger effect = lower value 1.01 | locus YBR229C, strain ROT2, stronger effect = lower value 1 | locus YBR231C, strain swc5, stronger effect = lower value 1.03 | locus YBR279W, strain paf1, stronger effect = lower value 0.997 | locus YCL011C, strain gbp2, stronger effect = lower value 0.975 | locus YCL016C, strain dcc1, stronger effect = lower value 0.982 | locus YCL029C, strain bik1, stronger effect = lower value 0.997 | locus YCL061C, strain MRC1, stronger effect = lower value 0.998 | locus YCL069W, strain vba3, stronger effect = lower value 0.981 | locus YCR088W, strain abp1, stronger effect = lower value 0.994 | locus YDL005C, strain med2, stronger effect = lower value 0.985 | locus YDL035C, strain GPR1, stronger effect = lower value 0.993 | locus YDL040C, strain nat1, stronger effect = lower value 0.995 | locus YDL074C, strain BRE1, stronger effect = lower value 1 | locus YDL101C, strain DUN1, stronger effect = lower value 1.01 | locus YDL185W, strain tfp1, stronger effect = lower value 1.02 | locus YDL192W, strain arf1, stronger effect = lower value 1.01 | locus YDR001C, strain nth1, stronger effect = lower value 0.974 | locus YDR069C, strain doa4, stronger effect = lower value 1.02 | locus YDR101C, strain arx1, stronger effect = lower value 0.986 | locus YDR137W, strain rgp1, stronger effect = lower value 0.992 | locus YDR150W, strain NUM1, stronger effect = lower value 0.965 | locus YDR159W, strain sac3, stronger effect = lower value 1.06 | locus YDR162C, strain NBP2, stronger effect = lower value 1.01 | locus YDR195W, strain ref2 0.974 | locus YDR297W, strain sur2, stronger effect = lower value 1.01 | locus YDR318W, strain mcm21, stronger effect = lower value 1.01 | locus YDR334W, strain swr1, stronger effect = lower value 0.988 | locus YDR335W, strain msn5, stronger effect = lower value 0.987 | locus YDR388W, stronger effect = lower value 1 | locus YDR392W, strain spt3, stronger effect = lower value 0.933 | locus YDR502C, strain sam2, stronger effect = lower value 1.01 | locus YEL003W, strain gim4, stronger effect = lower value 1.01 | locus YEL037C, strain rad23, stronger effect = lower value 0.99 | locus YEL061C, strain CIN8 (second series), stronger effect = lower value 0.985 | locus YER015W, strain faa2, stronger effect = lower value 1.01 | locus YER016W, strain bim1, stronger effect = lower value 0.998 | locus YER110C, stronger effect = lower value 1.01 | locus YER111C, strain swi4, stronger effect = lower value 0.981 | locus YER155C, strain BEM2 (second series), stronger effect = lower value 1.04 | locus YER155C, strain BEM2, stronger effect = lower value 1 | locus YER167W, strain BCK2, stronger effect = lower value 0.996 | locus YFR010W, strain ubp6, stronger effect = lower value 1.01 | locus YGL078C, strain dbp3, stronger effect = lower value 1.02 | locus YGL086W, strain mad1, stronger effect = lower value 1 | locus YGL167C, strain pmr1, stronger effect = lower value 0.993 | locus YGL173C, strain kem1, stronger effect = lower value 1.02 | locus YGL227W, strain vid30, stronger effect = lower value 0.993 | locus YGL240W, strain doc1, stronger effect = lower value 1.02 | locus YGL248W, strain PDE1, stronger effect = lower value 0.997 | locus YGL253W, strain hxk2, stronger effect = lower value 1.01 | locus YGR135W, strain pre9, stronger effect = lower value 1.02 | locus YGR229C, strain SMI1, stronger effect = lower value 0.991 | locus YGR252W, strain gcn5, stronger effect = lower value 0.988 | locus YHR013C, strain ard1, stronger effect = lower value 0.976 | locus YHR027C, strain rpn1, stronger effect = lower value 0.994 | locus YHR030C, strain SLT2, stronger effect = lower value 0.951 | locus YHR079C, strain IRE1 (second series), stronger effect = lower value 1.01 | locus YHR079C, strain IRE1, stronger effect = lower value 0.984 | locus YHR094C, strain hxt1, stronger effect = lower value 1.01 | locus YHR129C, strain ARP1, stronger effect = lower value 0.999 | locus YHR142W, strain chs7, stronger effect = lower value 0.945 | locus YHR200W, strain rpn10, stronger effect = lower value 1.01 | locus YIL066C, strain RNR3, stronger effect = lower value 0.991 | locus YIL073C, strain SPO22, stronger effect = lower value 1.06 | locus YIL125W, strain kgd1, stronger effect = lower value 1 | locus YIR030C, strain dcg1, stronger effect = lower value 1.01 | locus YJL092W, strain hpr5, stronger effect = lower value 0.989 | locus YJL095W, strain BCK1 (second series), stronger effect = lower value 1 | locus YJL095W, strain BCK1, stronger effect = lower value 1.03 and 0.971 | locus YJL115W, strain asf1, stronger effect = lower value 0.977 | locus YJL129C, strain trk1, stronger effect = lower value 0.997 | locus YJL134W, strain LCB3, stronger effect = lower value 0.993 | locus YJL154C, strain vps35, stronger effect = lower value 0.98 | locus YJL164C, strain tpk1, stronger effect = lower value 0.958 | locus YJL166W, strain qcr8, stronger effect = lower value 1 | locus YJL168C, strain set2, stronger effect = lower value 1.01 | locus YJL187C, strain SWE1 (second series), stronger effect = lower value 1.01 | locus YJR066W, strain TOR1, stronger effect = lower value 0.926 | locus YJR075W, strain HOC1, stronger effect = lower value 1 | locus YKL009W, strain mrt4, stronger effect = lower value 1.02 | locus YKL068W, stronger effect = lower value 0.999 | locus YKL085W, strain MDH1 (second series), stronger effect = lower value 1.01 | locus YKL085W, strain MDH1, stronger effect = lower value 1.01 | locus YKL160W, strain elf1, stronger effect = lower value 0.962 | locus YKL190W, strain CNB1, stronger effect = lower value 0.986 | locus YKR001C, strain vps1, stronger effect = lower value 1.01 | locus YKR026C, strain gcn3, stronger effect = lower value 0.994 | locus YKR091W, strain srl3, stronger effect = lower value 0.991 | locus YLL001W, strain dnm1, stronger effect = lower value 0.973 | locus YLL026W, stronger effect = lower value 0.992 | locus YLL041C, strain sdh2, stronger effect = lower value 0.985 | locus YLR027C, strain aat2, stronger effect = lower value 0.999 | locus YLR039C, strain RIC1, stronger effect = lower value 1.06 | locus YLR058C, strain SHM2, stronger effect = lower value 1.01 | locus YLR102C, strain apc9, stronger effect = lower value 0.998 | locus YLR113W, strain HOG1, stronger effect = lower value 0.997 | locus YLR221C, strain rsa3, stronger effect = lower value 1.05 | locus YLR258W, strain gsy2, stronger effect = lower value 0.998 | locus YLR262C, strain YPT6 (second series), stronger effect = lower value 0.979 | locus YLR262C, strain YPT6, stronger effect = lower value 1.1 | locus YLR268W, strain sec22, stronger effect = lower value 0.999 | locus YLR320W, strain mms22, stronger effect = lower value 1.04 | locus YLR330W, strain CHS5, stronger effect = lower value 1 | locus YLR342W, strain FKS1 (second series), stronger effect = lower value 0.985 | locus YLR342W, strain FKS1, stronger effect = lower value 0.995 | locus YLR357W, strain rsc2, stronger effect = lower value 1.01 | locus YLR370C, strain arc18, stronger effect = lower value 0.977 | locus YLR371W, strain rom2, stronger effect = lower value 1.01 | locus YLR384C, strain iki3, stronger effect = lower value 0.997 | locus YLR418C, strain cdc73, stronger effect = lower value 1.03 | locus YML016C, strain PPZ1, stronger effect = lower value 1.01 | locus YML032C, strain rad52, stronger effect = lower value 1.01 | locus YML120C, strain ndi1, stronger effect = lower value 0.973 | locus YML124C, strain tub3, stronger effect = lower value 1.02 | locus YMR058W, strain fet3, stronger effect = lower value 1 | locus YMR078C, strain ctf18, stronger effect = lower value 1.02 | locus YMR125W, strain sto1, stronger effect = lower value 0.951 | locus YMR129W, stronger effect = lower value 0.989 | locus YMR205C, strain PFK2, stronger effect = lower value 0.978 | locus YMR223W, strain ubp8, stronger effect = lower value 1.01 | locus YMR231W, strain pep5, stronger effect = lower value 1 | locus YMR263W, strain SAP30, stronger effect = lower value 1.01 | locus YMR307W, strain GAS1, stronger effect = lower value 0.982 | locus YNL067W, strain RPL9B, stronger effect = lower value 1.03 | locus YNL071W, strain lat1, stronger effect = lower value 0.987 | locus YNL128W, strain TEP1, stronger effect = lower value 1 | locus YNL183C, strain NPR1, stronger effect = lower value 0.939 | locus YNL209W, strain ssb2, stronger effect = lower value 0.988 | locus YNL233W, strain BNI4, stronger effect = lower value 0.981 | locus YNL248C, strain rpa49, stronger effect = lower value 1.03 | locus YNL250W, strain rad50, stronger effect = lower value 1.01 | locus YNL271C, strain bni1, stronger effect = lower value 1.01 | locus YNL298W, strain CLA4, stronger effect = lower value 1.01 | locus YNL307C, strain MCK1, stronger effect = lower value 1 | locus YNL322C, strain KRE1 (second series), stronger effect = lower value 1.02 | locus YNR049C, strain mso1, stronger effect = lower value 0.974 | locus YNR052C, strain pop2, stronger effect = lower value 1.02 | locus YOL012C, strain htz1 0.728 | locus YOL147C, strain pex11, stronger effect = lower value 1.01 | locus YOR001W, strain rrp6, stronger effect = lower value 1.04 | locus YOR061W, strain CKA2, stronger effect = lower value 1 | locus YOR069W, strain VPS5, stronger effect = lower value 0.998 | locus YOR070C, strain gyp1, stronger effect = lower value 0.996 | locus YOR080W, strain dia2, stronger effect = lower value 1 | locus YOR083W, strain WHI5, stronger effect = lower value 0.954 | locus YOR106W, strain vam3, stronger effect = lower value 0.938 | locus YOR136W, strain idh2, stronger effect = lower value 1.02 | locus YOR144C, strain elg1, stronger effect = lower value 1.01 | locus YOR184W, strain ser1, stronger effect = lower value 1 | locus YOR231W, strain MKK1, stronger effect = lower value 0.991 | locus YOR265W, strain rbl2, stronger effect = lower value 0.989 | locus YOR270C, strain vph1, stronger effect = lower value 0.966 | locus YOR290C, strain snf2, stronger effect = lower value 0.907 | locus YOR316C, strain cot1, stronger effect = lower value 1.01 | locus YPL051W, strain arl3, stronger effect = lower value 1.01 | locus YPL055C, strain LGE1, stronger effect = lower value 0.993 | locus YPL078C, strain atp4, stronger effect = lower value 0.953 | locus YPL106C, strain sse1, stronger effect = lower value 0.976 | locus YPL240C, strain hsp82, stronger effect = lower value 1 | locus YPL256C, strain CLN2, stronger effect = lower value 0.946 | locus YPR119W, strain clb2, stronger effect = lower value 1.01 | locus YPR141C, strain kar3, stronger effect = lower value 1.02 | locus YPR163C, strain tif3, stronger effect = lower value 1.01 | locus YPR167C, strain met16, stronger effect = lower value 1.01 | strain wtn01, stronger effect = lower value 1

— PubChem BioAssay AID1159580 (chemical genetic matrix, 2015)
